# Source: PubChem BioAssay
# DT40 TDP1 no CPT: qHTS for Inhibitors of human tyrosyl-DNA phosphodiesterase 1 (TDP1): qHTS in cells in absence of CPT. DT40 Tdp1-/- hTDP1 cells, no CPT, ATP luminescence, 48 h. Potency, µM (series often up to 46.2 µM), hits mostly inhibitors. hit rate 15% among 420,000. AID 686978, 2013; note: nearly all actives have a fitted effect of over 55% in size
#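 Growth of hTDP1-complemented DT40 Tdp1-knockout cells is measured by ATP luminescence after at least 48 hr compound exposure at 37 °C, with DMSO substituting for the 20 nM CPT used in the parallel screen.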
# PLK1 PBD inh: qHTS for Inhibitors of PLK1-PDB (polo-like kinase 1 - polo-box domain): Primary Screen; AID 720504, 2013; Plk1 PBD binding of FITC phosphopeptide, fluorescence polarization; Potency, µM, usual class: inhibitors; hit rate 2.8% among 360,000; note: series mostly up to about 57 µM; nearly all actives have a fitted effect of over 65% in size
# TDP1 block: qHTS Assay for Inhibitors of Tyrosyl-DNA Phosphodiesterase (TDP1); Tyrosyl-DNA phosphodiesterase 1 (Homo sapiens), Q9NUW8; hit rate 0.28% among 350,000; Potency, µM (titrated, usually from 130 µM), usual class: inhibitors; AID 485290, 2010; recombinant TDP1, AlphaScreen DNA substrate cleavage; note: nearly all actives have a fitted effect of over 40% in size
#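 Enzyme-compound mixtures sat 15 min at room temperature, followed by a 5 min reaction with 15 nM final substrate and 10 min with AlphaScreen beads. Recombinant human Tdp1 was used at 1 nM final.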
# KAT2A inh: qHTS Assay for Inhibitors of GCN5L2; Histone acetyltransferase KAT2A (Homo sapiens), Q92830; GCN5L2 HAT assay, ThioGlo1 CoA-SH fluorescence; Potency, µM (series often up to 58.9 µM), hits mostly inhibitors; hit rate 0.21% among 390,000; AID 504327, 2011
#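 GCN5L2 (20nM final) in 50mM HEPES, 0.1mM EDTA pH 7.5, 0.01% Tween-20 was preincubated 15 min at room temperature with compound, then given ThioGlo1 (50uM), H3(1-25) peptide (75uM) and acetyl-CoA (70uM); CoA-thiol fluorescence (Ex340/Em540) was read at 0 and 20 min.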
# TDP1 cell CPT: qHTS for Inhibitors of human tyrosyl-DNA phosphodiesterase 1 (TDP1): qHTS in cells in presence of CPT. chicken DT40 Tdp1-/-;hTDP1 cells + 20 nM CPT, ATP luminescence, 48 h. Potency, µM (highest dose often 46.2 µM), actives largely listed as inhibitors. hit rate 12% among 420,000. AID 686979, 2013; note: nearly all actives have a fitted effect of over 55% in size
#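 Chicken DT40 Tdp1-/- cells stably complemented with human TDP1 were seeded at 400 cells/well in medium containing 20 nM camptothecin, exposed to pin-transferred compounds, and grown at 37 °C for at least 48 hr. Viability was read as ATP luminescence.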
# VDR inhibitor: Inhibitors of the vitamin D receptor (VDR): qHTS. Vitamin D3 receptor (Homo sapiens), P11473. VDR-SRC2-3 peptide fluorescence polarization, 2 h. Potency, µM, most hits filed as inhibitors. hit rate 0.93% among 400,000. AID 504847, 2011
#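 Fluorescence polarization assay of small-molecule disruption of VDR binding to coregulator peptide SRC2-3. Compounds and controls pin-transferred, then read after 2 h incubation at ambient room temperature.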
# Numbers stand for hits; . = inactive; ? = inconclusive; / = no result shown; ! = repeats disagree; [ ] = another dose, or the depositor's remark. Hits are enriched below; roughly 18% of the tested compounds scored in any of these assays. Calls come from the whole dose curve; as a rule, active = well fitted curve in the direction sought with a large enough effect; inconclusive = small, poorly fitted or top-dose-only effect, or another doubt; inactive = no such curve, though single readings can be large; an effect the other way counts as inactive or inconclusive.
SMILES,DT40 TDP1 no CPT,PLK1 PBD inh,TDP1 block,KAT2A inh,TDP1 cell CPT,VDR inhibitor
CN(CC(=O)Nc1c(Cl)cccc1Cl)C(=O)CCNS(=O)(=O)c1ccccc1C(F)(F)F,?,.,.,.,?,.
N#CCCN(C(=O)c1ccc2c(=O)n3c(nc2c1)CCCCC3)c1ccccc1,.,24µM,.,.,?,.
CCCN(C(=O)Cc1ccc(S(=O)(=O)N2CCOCC2)s1)c1c(N)n(Cc2ccccc2)c(=O)[nH]c1=O,.,.,/,/,.,.
COc1ccc(N(CC(=O)NCc2ccc(F)cc2)C(=O)c2snc(C(N)=O)c2N)cc1,.,.,.,.,.,.
CN(c1ccccc1)S(=O)(=O)c1ccc(C(=O)Nc2nnc(-c3ccc(F)cc3)o2)cc1,6.5µM,?,.,.,9.2µM,.
O=C(COc1ccc([N+](=O)[O-])cc1)Nc1cccc2cccnc12,/,/,.,.,/,.
Cc1nn(-c2ccccc2)c(-n2cccc2)c1C(=O)N1CCN(c2ccccc2)CC1,23µM,/,.,.,?,.
COc1ccccc1NS(=O)(=O)c1cccc(NC(=O)c2cncc(Br)c2)c1,18µM,.,.,.,?,.
O=C(O)c1cccc(N/N=C(\N=Nc2ccccc2)c2ccccc2)c1,.,?,.,.,?,?
Cc1ccc(-c2noc(CCCC(=O)NC3CCCCC3)n2)cc1,13µM,.,/,.,?,.
Cc1ccc(-n2c(=O)c3cccnc3n2CC(=O)Nc2ccc(C)cc2Cl)cc1,13µM,/,.,.,?,.
O=S1(=O)N=C(Oc2ccc(-c3ccccc3)cc2)c2ccccc21,/,/,.,/,/,/
COc1cccc(CSc2nc3n(n2)C(CC(C)C)C(C(=O)Nc2ccccc2C)=C(C)N3)c1 (configuration not stated),.,/,.,.,?,.
CCOc1ccc(C(=O)Nc2c(C(=O)Nc3ccccc3OC)oc3ccccc23)cc1OCC,?,/,.,.,.,.
CCc1nc(-c2ccc(C)c(S(=O)(=O)N3CCN(c4ccc(C(C)=O)cc4)CC3)c2)no1,7.3µM,/,.,.,13µM,.
Cc1nn(C)c(C)c1S(=O)(=O)N(CC(=O)NCCc1ccc(Cl)cc1)c1ccc(C(C)C)cc1,15µM,/,.,.,16µM,.
CCOC(=O)C1(CCc2ccccc2)CCN(Cc2ccc(OC)cc2)CC1,.,.,/,.,.,.
COc1ccc(-c2[nH]c(-c3ccc(Cl)cc3)nc2SCC(=O)Nc2nccs2)cc1,23µM,.,.,.,16µM,.
CCc1nn(CC(=O)N2CCN(C)CC2)c(=O)c2cccn12,.,.,/,.,.,.
COc1ccc(Cl)cc1NC(=O)CN(C)C(=O)c1ccc(COc2ccccc2)cc1,?,.,/,.,?,.
O=C(N=Nc1c(O)n(Cc2ccccc2)c2ccccc12)c1cc2ccccc2cc1O,15µM,.,.,.,?,.
CC(C)(C)C(=O)OCC1OC(n2cnc(C(N)=O)n2)C(O)C1O (configuration not stated),?,.,.,.,16.4µM,.
COc1cccc(C(=O)NCc2ccc(-c3nc4ccccc4s3)cc2)c1,18.4µM,.,.,.,18.4µM,.
CCN1CCc2nc(N)sc2C1,29µM,4.2µM,.,.,?,89µM
O=C(/C=C/[C@H]1O[C@@H](n2ccc(=O)[nH]c2=O)[C@H](O)[C@@H]1O)NCCCc1ccccc1,.,.,/,/,.,/
SMILES,DT40 TDP1 no CPT,PLK1 PBD inh,TDP1 block,KAT2A inh,TDP1 cell CPT,VDR inhibitor
Cc1cccc(C(=O)N(CC(=O)Nc2sc(C)c(C)c2C(N)=O)C2CCCC2)c1,?,.,.,.,?,.
CC(C)Nc1cc(N2CCCC2)ccc1[N+](=O)[O-],.,.,.,.,?,.
COc1ccc(C2CC(=O)N(C)c3ccccc3S2)cc1OC (configuration not stated),?,.,.,.,21µM,.
COc1ccc(/C=C/C(=O)Nc2ccc3nc4c(c(Nc5ccccc5OC)c3c2)CCCC4)cc1,3.7µM,/,.,.,3.3µM,.
COc1ccc(NC(C)C(=O)N/N=C/c2ccc([N+](=O)[O-])s2)cc1 (configuration not stated),23µM,.,.,.,16µM,.
NS(=O)(=O)c1ccc(CCNC(=O)c2cnccn2)cc1,.,.,/,.,.,.
CC1CCN(C(=O)Cn2cnc3c2c(=O)n(C)c(=O)n3C)c2ccccc2S1 (configuration not stated),18µM,.,.,.,?,.
c1ccc(OCc2nnc3n2N=C(c2ccccc2)CS3)cc1,?,7.52µM,.,?,?,?
CC(C)c1ccc(/C=C/C(=O)Nc2nncs2)cc1,13µM,.,.,.,?,.
COc1ccc(NC(=O)COC(=O)CCC(=O)c2cccs2)cc1OC,.,.,.,.,.,.
OCCN(Cc1ccccc1)Cc1cccc(C(F)(F)F)c1,.,.,.,/,.,.
O=C(CCc1ccccc1)N/N=C/c1cc(Br)ccc1O,4.1µM,.,.,.,2.6µM,.
COc1ccc(/C=C/c2nc3cc(-c4ccccc4)ccc3o2)cc1O,9.2µM,.,.,.,9.2µM,.
Cc1ccc(C(=O)NCC2CCCN2S(=O)(=O)c2ccc(C)cc2)cc1 (configuration not stated),?,.,.,.,?,.
c1cncc(CNc2ncnc3ccc(-c4ccco4)cc23)c1,/,/,/,.,/,/
CN1c2ccccc2-c2nc3ccccc3n2C1c1ccncc1 (configuration not stated),?,.,.,.,.,.
O=C(Nc1ccc(Cl)cc1)/C(=C/c1cccc(O)c1)c1nc2ccccc2s1,4.61µM,.,.,.,5.17µM,?
C=CCC(NCc1ccccc1)c1ccc(C)o1 (configuration not stated),?,11µM,/,/,?,.
COc1cc(C(=O)N2CCCC(c3cc(C(=O)NCc4ccc(F)cc4)no3)C2)cc(OC)c1C (configuration not stated),?,.,/,/,23µM,/
CC(=O)Nc1cc(C(=O)N2CC3(C)CC2CC(C)(C)C3)cc2ncn(CCc3ccccn3)c12 (configuration not stated),23µM,/,/,/,?,/
COc1ccccc1N1CCN(C(=S)Nc2cccc(C)c2)CC1,23µM,.,.,.,23µM,.
NC(=O)c1nsc(C(=O)N(CC(=O)NC2CCCCC2)c2ccc(Cl)cc2)c1N,?,.,.,.,?,.
CCOc1ccccc1NC(=O)c1nnn(CC(=O)Nc2ccccc2CC)c1N,.,/,.,.,.,.
COc1cc(NC(=O)c2ccc(S(=O)(=O)N(C)c3ccccc3)cc2)cc(OC)c1,16µM,.,.,.,?,.
